Assay outcomes (PubChem)
IDE inh – human IDE inhibitors in live cells, primary screen, fluorescence polarization, HEK cells, FAbetaB substrate; Insulin-degrading enzyme (Homo sapiens), P14735; FAbetaB cleavage; inhibition, % at 5.59 µM; hit rate 0.41% among 320,000; AID 434962, 2010;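 active = percent inhibition above the average of all tested compounds plus 3 SD, set per screening campaign, cut at about 16% in these data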;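 also: IDE supplied by intact live HEK cells; FP after avidin binding of uncleaved biotin substrate so inhibition keeps polarization high; 0% = DMSO wells and 100% = 60 µM reference IDE inhibitor Ii1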
E coli Lon inh – inhibitors of E. coli Lon protease, primary screen, biochemical, fluorescence polarization; P0A9M0; purified E. coli Lon protease; inhibition, % at 7.94 µM; hit rate 0.42% among 360,000; AID 602123, 2011; in the data active = inhibition above about 13%, passing the limit was not always enough;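 also: 0% = enzyme with probe and DMSO and 100% = no enzyme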
Target sequence (P0A9M0 whole entry, looked up): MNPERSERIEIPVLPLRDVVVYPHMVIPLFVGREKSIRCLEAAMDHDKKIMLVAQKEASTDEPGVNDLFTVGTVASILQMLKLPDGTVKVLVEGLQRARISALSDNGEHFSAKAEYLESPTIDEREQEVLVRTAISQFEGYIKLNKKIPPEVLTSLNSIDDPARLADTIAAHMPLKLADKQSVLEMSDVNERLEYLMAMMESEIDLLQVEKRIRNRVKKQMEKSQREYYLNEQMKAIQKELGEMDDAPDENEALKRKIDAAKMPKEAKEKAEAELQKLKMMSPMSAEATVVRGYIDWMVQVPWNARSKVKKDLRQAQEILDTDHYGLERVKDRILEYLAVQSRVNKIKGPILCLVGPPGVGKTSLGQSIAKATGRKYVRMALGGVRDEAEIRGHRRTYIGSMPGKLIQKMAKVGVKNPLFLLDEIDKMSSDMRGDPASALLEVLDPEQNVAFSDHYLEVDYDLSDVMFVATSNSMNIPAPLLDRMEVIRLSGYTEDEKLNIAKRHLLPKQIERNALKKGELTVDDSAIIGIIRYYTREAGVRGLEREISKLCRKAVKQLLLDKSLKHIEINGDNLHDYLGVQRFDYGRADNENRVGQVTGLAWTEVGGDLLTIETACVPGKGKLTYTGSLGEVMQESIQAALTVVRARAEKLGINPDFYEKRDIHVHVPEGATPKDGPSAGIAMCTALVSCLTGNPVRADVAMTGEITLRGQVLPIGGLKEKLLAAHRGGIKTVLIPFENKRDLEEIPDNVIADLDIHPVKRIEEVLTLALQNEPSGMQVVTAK
PKA-R2B activ – activators of PKA-R2B holoenzyme, primary screen, biochemical, fluorescence polarization, Cy5-IP20, human. PKA-R2B holoenzyme dissociation; R2B truncated from residue 108, S112A mutant; 0% DMSO only, 100% 113 µM cGMP. activation, % at 11.4 µM. hit rate 0.079% among 340,000. AID 504700, 2011;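 active = activation above a cutoff set at the mean over all compounds plus 3 SD, cut at about 18% in these data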;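 also: higher means more holoenzyme dissociation and a rise in polarization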
Rin1 Abl inh – inhibitors of Rin1-Abl protein binding, primary screen, biochemical, TR-FRET; Tyrosine-protein kinase ABL1 (Homo sapiens) + Ras and Rab interactor 1 (Homo sapiens), …; inhibition, % at 7.35 µM; hit rate 0.4% among 360,000; AID 588664, 2011; in the data active = inhibition above about 5%, passing the limit was not always enough
IDE act – human IDE activators in live cells, primary screen, fluorescence polarization, HEK cells, FAbeta-B substrate; activation, % at 5.96 µM; hit rate 0.073% among 340,000; AID 493087, 2011; FAbeta-B cleavage; 0% vehicle, 100% cell-free pure enzyme wells; Insulin-degrading enzyme (Homo sapiens), P14735;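 active = activation above the mean of all tested compounds plus 3 SD, set per screening campaign, cut at about 17% in these data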
PKA-R1A act – activators of PKA-R1A holoenzyme, primary screen, biochemical, fluorescence polarization, Cy5-IP20, bovine R1A, mouse PKAc | cAMP-dependent protein kinase type I-alpha regulatory subunit (Bos taurus) + … | AID 504707, 2011 | hit rate 0.083% among 340,000 | activation, % at 11.4 µM | PKA-R1A dissociation; scaled: DMSO 0%, 113 µM cGMP 100%;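 active = percent activation above the mean of all tested compounds plus 3 SD, cut at about 19% in these data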;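 also: higher means more PKAc released from R1A so a rise in polarization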
IDE cell inh cf – human IDE inhibitors in live cells, confirmation, fluorescence polarization, HEK cells, FAbetaB substrate | shares compounds with IDE inh | FAbetaB cleavage | inhibition, % at 5.59 µM | hit rate 51% among 1,200 | AID 435028, 2010;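 active = mean inhibition across triplicate wells above the cutoff set by the earlier primary insulin-degrading enzyme screen, cut at about 16% in these data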;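 also: 0% = DMSO wells and 100% = 60 µM reference IDE inhibitor Ii1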
HEK cytotox – cytotoxicity in HEK cells, cytotoxicity control for IDE inhibitor project, cell-based, luminescence; hit rate 28% among 1,200; shares compounds with IDE inh; inhibition, % at 5.59 µM; HEK293 cytotoxicity, ATP luminescence; AID 449730, 2010; in the data active = inhibition above about 22%;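 also: 0% = vehicle wells and 100% = reference cytotoxic drug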
The depositor's hits bear a star; i = inactive; / = not tested or not shown. Rows were chosen to be rich in hits. Some 1.3% of all compounds tested hit in one or more screens of this group.

SMILES | IDE inh | E coli Lon inh | PKA-R2B activ | Rin1 Abl inh | IDE act | PKA-R1A act | IDE cell inh cf | HEK cytotox
CN1CCc2c(sc(NC(=O)c3ccc(S(=O)(=O)N4CCCCCC4)cc3)c2C(N)=O)C1 | 25* | -192 | -4 | -2 | -18 | -11 | 4 | 19
CCN(CC)S(=O)(=O)c1cccc(-c2nnc(SCC(N)=O)n2C)c1 | -1 | -3 | -1 | 2 | 1 | 1 | / | /
COc1ccc(-c2noc(CSc3nnc(-c4ccccc4)n3C)n2)cc1 | 17* | 0 | -2 | -1 | -18 | 3 | 9 | 16
COC(=O)C1C(C(=O)OC)C1(c1ccccc1)c1ccccc1 (stereo unspecified) | 11 | -7 | -6 | -1 | 5 | -4 | / | /
CCN(CC)c1ccc(C(=O)O)cc1 | 6 | 1 | -9 | -2 | -2 | -16 | / | /
CN1/C(=C\C=C2/SC(=S)N(CC(=O)O)C2=O)C(C)(C)c2ccccc21 | 133* | -313 | -3 | -9 | -91 | 1 | 26* | 20
O=C(Nc1ccccc1)N1CCCCC1c1cccnc1 (stereo unspecified) | 0 | -4 | -1 | 2 | 5 | -1 | / | /
COc1ccc(C[C@H]2CN3C(=NC[C@@H]3C(C)C)N2C[C@H](C)NC(=O)c2ccc(C)c(Br)c2)cc1 | 7 | -4 | -1 | 2 | 2 | 0 | / | /
CCCCNC(=O)C(=O)N/N=C/c1ccc(C(=O)OC)cc1 | -2 | 0 | 5 | 3 | 5 | 6 | / | /
COC(=O)c1cccc(-n2sc3ccccc3c2=O)c1 | 68* | 16 | -14 | 3 | -23 | -13 | 37* | 45*
COc1ccccc1N1CCN(S(=O)(=O)CCNC(=O)C23CC4CC(CC(C4)C2)C3)CC1 | 20* | 0 | -16 | -2 | -20 | -11 | 9 | 32*
COc1ccc(NC(=O)c2ccc(-c3ccccc3)cc2)cc1S(=O)(=O)N1CCOCC1 | 22* | -15 | -1 | -6 | -25 | -6 | 19* | 61*
CCOc1nc(NCCc2ccc(OC)c(OC)c2)nc(NC(C)(C)CO)n1 | 6 | 1 | -10 | -1 | 4 | -2 | / | /
Cc1cccc(CN2C(=O)/C(=C\c3ccc(C(=O)NCCN4CCOCC4)cc3)Sc3ccccc32)c1 | -3 | -5 | -5 | -2 | 0 | -2 | / | /
O=C(/C=C/c1ccc(OCc2cccc(Cl)c2)cc1)N1CCOCC1 | 18* | 5 | -16 | 0 | -6 | -2 | 10 | 18
C=CCn1c(SCC(=O)N2CCc3ccccc3C2)nc2sc(CC)cc2c1=O | 17* | 0 | -9 | 3 | -2 | -9 | 7 | 12
CC(=O)Oc1c(-c2ccco2)oc2ccccc2c1=O | 77* | 13 | -5 | -2 | -95 | -7 | 104* | 8
CCCN1CCc2c(sc(NC(=O)c3ccc(S(=O)(=O)N(C)c4ccccc4)cc3)c2C(N)=O)C1 | 16* | i | -5 | 0 | -8 | 1 | 11 | 26*
CCOc1ccc(N2C(=O)c3ccc(C(=O)OCC(=O)N(CC)C4CCS(=O)(=O)C4)cc3C2=O)cc1 (stereo unspecified) | 0 | 2 | -2 | 0 | 0 | 6 | / | /
CCOC(=O)c1c(NC(=O)COC(=O)CNC(=O)c2ccco2)sc(C(C)=O)c1C | 17* | 4 | 14 | -1 | -7 | -4 | 9 | 6
